# According to the supplement of paper PMC3334620:
# Over roughly 33,000 sequences, “E-score (-0.5 to 0.5)” has its median near -0.053; the highest 2% begin near 0.37. The list comes from a sample in which the highest values are over-represented; it also holds similar and randomly drawn sequences.
# Target: Hap1 (UniProt P0CE41)
# Experiment: PBM E-score (8-mer binding enrichment) (E-score (-0.5 to 0.5)); higher = stronger / more preferred TF binding
# Details: protein concentration: 200 nM; construct: GST-DNA-binding domain
# Method: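 Universal 'all 10-mer' protein binding microarrays (Agilent AMADID 015681) probed with GST-tagged S. cerevisiae TFs (full-length or DBD) made by in vitro transcription/translation (PURExpress), about 100-200 nM. Bound TF was detected with fluorescent anti-GST. Each ungapped 8-mer (which stands for itself and its reverse complement) is scored by the PBM enrichment score (E-score), a modified Wilcoxon-Mann-Whitney statistic from -0.5 to +0.5, computed with the Universal PBM Analysis Suite. Scale: above 0.35 generally sequence-specific binding.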
# Sequence of UniProt P0CE41 (P0CE41 whole entry): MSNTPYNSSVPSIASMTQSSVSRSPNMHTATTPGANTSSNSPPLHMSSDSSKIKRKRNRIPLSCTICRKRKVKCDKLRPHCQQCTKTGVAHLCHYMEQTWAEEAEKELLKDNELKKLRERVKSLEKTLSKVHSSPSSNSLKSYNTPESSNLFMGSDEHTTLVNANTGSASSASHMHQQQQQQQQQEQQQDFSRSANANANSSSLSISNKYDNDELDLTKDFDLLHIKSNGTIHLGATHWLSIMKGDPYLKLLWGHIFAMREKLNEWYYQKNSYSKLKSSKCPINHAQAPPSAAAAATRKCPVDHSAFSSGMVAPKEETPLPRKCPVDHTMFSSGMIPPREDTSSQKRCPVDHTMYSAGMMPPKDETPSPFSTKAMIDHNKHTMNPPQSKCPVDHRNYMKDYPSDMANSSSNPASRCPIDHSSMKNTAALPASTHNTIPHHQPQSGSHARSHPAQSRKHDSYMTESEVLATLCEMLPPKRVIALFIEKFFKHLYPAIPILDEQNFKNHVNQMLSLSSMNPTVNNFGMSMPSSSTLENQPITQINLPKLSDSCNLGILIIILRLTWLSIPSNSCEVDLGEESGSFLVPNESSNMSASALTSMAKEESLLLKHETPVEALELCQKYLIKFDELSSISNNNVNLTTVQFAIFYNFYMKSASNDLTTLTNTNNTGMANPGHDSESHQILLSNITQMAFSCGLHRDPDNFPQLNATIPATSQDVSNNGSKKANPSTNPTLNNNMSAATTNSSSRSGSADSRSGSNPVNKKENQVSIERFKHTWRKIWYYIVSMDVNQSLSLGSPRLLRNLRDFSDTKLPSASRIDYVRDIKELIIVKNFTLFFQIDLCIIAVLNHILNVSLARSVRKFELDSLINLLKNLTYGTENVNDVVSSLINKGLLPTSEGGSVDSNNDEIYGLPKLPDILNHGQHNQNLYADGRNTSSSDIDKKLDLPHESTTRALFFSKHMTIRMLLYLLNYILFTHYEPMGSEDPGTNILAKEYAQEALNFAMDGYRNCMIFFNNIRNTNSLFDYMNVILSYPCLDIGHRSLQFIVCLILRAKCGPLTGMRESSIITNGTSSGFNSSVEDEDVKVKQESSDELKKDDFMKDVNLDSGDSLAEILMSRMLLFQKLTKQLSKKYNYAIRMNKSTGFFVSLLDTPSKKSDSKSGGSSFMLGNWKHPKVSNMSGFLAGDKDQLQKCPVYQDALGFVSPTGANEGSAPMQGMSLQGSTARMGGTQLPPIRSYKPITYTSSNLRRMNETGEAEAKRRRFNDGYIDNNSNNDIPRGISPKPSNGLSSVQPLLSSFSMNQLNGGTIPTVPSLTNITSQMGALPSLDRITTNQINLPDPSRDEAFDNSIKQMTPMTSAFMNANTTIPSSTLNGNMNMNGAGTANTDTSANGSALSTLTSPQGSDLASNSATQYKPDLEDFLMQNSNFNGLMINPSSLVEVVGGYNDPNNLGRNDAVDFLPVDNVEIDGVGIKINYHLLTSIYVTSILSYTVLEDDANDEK
row,Sequence,PBM E-score
1,ACTCGGAA,0.344
2,ACCCTGTA,-0.0405
3,GGGTTATA,0.0789
4,AAACTCCA,-0.0578
5,TCGTAAAA,0.0494
6,CCACTCCC,0.119
7,AAACACCG,0.388
8,GATCGAAA,0.121
9,AATTACCC,0.0864
10,GGCCGAGA,0.401
11,GAGCGTGA,-0.183
12,CGTTTGTA,-0.122
13,ATATCGCC,0.414
14,CCGAGAGC,0.396
15,AGGCCGGA,0.336
16,TCCGGCAA,0.326
17,CGGAACTC,0.309
18,CGGCTTAG,0.229
19,CCTCGGAC,0.39
20,AACTGTCA,-0.212
21,AACCGGAG,0.425
22,AATGGTGT,-0.0527
23,AGGACCCG,0.218
24,GGCTCGGA,0.344
25,AAATCGGC,0.303

row,Sequence,PBM E-score
1,GAAGTGGC,-0.0295
2,ATGATTCC,0.0894
3,AGCGTACT,-0.0657
4,TGGATAAA,-0.0137
5,GGGTGATA,0.167
6,ATCCTCAC,-0.103
7,AGGTTATA,-0.0688
8,GGTCCAAC,0.13
9,GCACGATA,0.0171
10,CTATCGTA,-0.17
11,AAGCCGAA,0.334
12,GCTCCGCA,0.164
13,ACTAGTTC,-0.0373
14,CCCGGGTC,0.386
15,CCCCGTAC,0.0387
16,CGATTTAA,0.0314
17,GTTCCGCA,0.209
18,ATCCCCGG,0.426
19,GGCCGAAC,0.37
20,ACGGATAA,0.282
21,GGCCAGCA,-0.0771
22,ACGGGGAC,0.159
23,AGTCCAAG,-0.404
24,AGACAAAC,-0.0936
25,AGTTTGGA,-0.274

row,Sequence,PBM E-score
1,AACAAGGG,-0.0715
2,ACGCCCGT,0.251
3,CGCTTTGA,0.0268
4,GCCTTAAC,-0.0709
5,AATACCGG,0.451
6,ATTGGTGA,-0.281
7,ACGTCCGA,0.386
8,ACAATCCC,0.254
9,CGAGCGGC,0.238
10,CATAGGCG,-0.196
11,ATGCCGGC,0.287
12,CTAACTCC,0.403
13,AACGGATT,0.338
14,TATCGGGA,0.393
15,AGAGCAGA,-0.17
16,ATGTCCGA,0.463
17,AAAGGAGC,-0.141
18,ACCCGATA,0.439
19,ATCGGCCG,0.443
20,GCTCGATA,0.0192
21,AGTAAAGC,-0.00459
22,AACGGAAA,0.385
23,AGGGGGAC,-0.213
24,AGAAATAA,0.0188
25,ATTCGGGG,0.393

row,Sequence,PBM E-score
1,CATTCGGA,0.321
2,AAAACTAG,-0.116
3,CGGCCGTC,0.277
4,ATCGGACA,0.394
5,ATTTTCCG,0.413
6,AGGTTCGA,-0.0833
7,ATGTTTCA,-0.21
8,AGAGATAC,-0.0992
9,GTACCTCA,-0.238
10,AGGGTCAC,-0.193
11,TCCGGAGA,0.442
12,CCGGACGA,0.431
13,AAGTGCGA,0.00701
14,ACCTCCGA,0.391
15,ACCCCGGG,0.357
16,ACGGATGA,0.228
17,ACGGCCGG,0.392
18,CTCAGCTA,-0.214
19,CCCGACCG,0.379
20,ACAGATCA,-0.0146
21,AACGGACT,0.337
22,AGGGCCTA,0.0252
23,GACACAAA,0.132
24,ACCCGCCA,-0.0193
25,ACGCCGCC,0.256

row,Sequence,PBM E-score
1,AACCGGGG,0.301
2,CACCACCC,0.106
3,CCGATGCA,0.242
4,ACCCAACG,-0.0503
5,GATCCGCA,0.253
6,AAATTCCG,0.376
7,CCGGGCCC,0.369
8,CCTGGAGC,-0.197
9,AGGAGTTC,-0.143
10,AGGGAGAA,-0.0602
11,ATTTTCCC,0.123
12,GAAGCCGA,0.308
13,CCGGGCCG,0.425
14,ATTGACCC,-0.0115
15,CATCGGTC,0.278
16,AGTAGCGG,0.216
17,CGACCACG,0.0929
18,ACCGGAAT,0.36
19,ATCCGCTA,0.306
20,CATGGGTC,-0.168
21,GGAAGCCA,-0.0815
22,CGAATTAA,0.0158
23,ACGGAAAG,0.232
24,AGATTCGA,-0.117
25,CTTGCACA,-0.136

row,Sequence,PBM E-score
1,CTAACCGA,0.176
2,AGGGCGTA,-0.137
3,CCCCCGAG,0.308
4,AAGCCGGG,0.238
5,TGGTTTAA,-0.161
6,GGACCGGA,0.406
7,CCATCGGC,0.174
8,CCGATATA,0.44
9,CAATTCTG,-0.284
10,AACCGGCG,0.382
11,AAATCGGT,0.246
12,CGGCCGAA,0.449
13,AATCCATG,-0.036
14,ATATCCAG,0.0668
15,ATACCGCA,0.284
16,AGTCCGAA,0.416
17,CCGATCCA,0.269
18,GGGAGTTA,0.247
19,ATTCCGAA,0.375
20,AGACACGC,-0.0363
21,ATTTCCGC,0.399
22,AACTCCCA,-0.00143
23,CAGTTTGG,-0.204
24,TCCCCGCA,0.303
25,AATTCCAT,0.0073

row,Sequence,PBM E-score
1,CGGTCCGC,0.317
2,CCCTCCAC,-0.233
3,TGGGATAA,-0.0448
4,ATACGGAA,0.33
5,ATCGGAAC,0.318
6,AATCCTAT,0.204
7,GACCGATC,0.341
8,ACAAGGGC,-0.112
9,AGCCGGCC,0.354
10,CGCCGGGC,0.332
11,AGGTGCTC,-0.269
12,ACGAGCTA,-0.108
13,CACATCGC,0.0343
14,AAGCCCGG,0.407
15,CGGAAAAC,0.346
16,ATACCCCG,0.346
17,ATCCGTTA,0.409
18,ACTCAGGA,-0.123
19,GTTGGTTA,-0.0552
20,ATCCGCCA,0.181
21,ACCCCCAG,-0.25
22,AATGTCCA,-0.104
